# About 83,000 compounds went through this panel and 20% of them were active in at least one assay; those are over-represented in the sample as a whole.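 Method: cells in 96-well plates; compound added at one concentration; 48 h incubation; percent growth measured; values under 10 scored active.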 A number with no mark means an inactive call. Active and inactive are the calls of the source.
# Assays:
# Assay in all cases: NCI-60 one-dose screen, 48 h (100 = growth as untreated, 0 = no growth, -100 = all killed)
# K-562 leukemia = conditions: 10 µM unless noted
# MALME-3M melanoma = conditions: 10 µM unless noted
# MDA-MB-231 breast = conditions: 10 µM unless noted
# RXF 393 renal = conditions: 10 µM unless noted
# SF-268 CNS = conditions: 10 µM unless noted
# SF-295 CNS = conditions: 10 µM unless noted
# SF-539 CNS = conditions: 10 µM unless noted
# UACC-257 melanoma = conditions: 10 µM unless noted
# M14 melanoma = conditions: 10 µM unless noted
# HCT-15 colon = conditions: 10 µM unless noted
# HT29 colon = conditions: 10 µM unless noted
# SNB-75 CNS = conditions: 10 µM unless noted
# SNB-19 CNS = conditions: 10 µM unless noted
# U251 CNS = conditions: 10 µM unless noted
# PC-3 prostate = conditions: 10 µM unless noted
# SK-MEL-5 melanoma = conditions: 10 µM unless noted
# UACC-62 melanoma = conditions: 10 µM unless noted
# LOX IMVI melanoma = conditions: 10 µM unless noted
# SK-MEL-28 melanoma = conditions: 10 µM
# SK-MEL-2 melanoma = conditions: 10 µM unless noted
Structure (SMILES),growth (K-562 leukemia),growth (MALME-3M melanoma),growth (MDA-MB-231 breast),growth (RXF 393 renal),growth (SF-268 CNS),growth (SF-295 CNS),growth (SF-539 CNS),growth (UACC-257 melanoma),growth (M14 melanoma),growth (HCT-15 colon),growth (HT29 colon),growth (SNB-75 CNS),growth (SNB-19 CNS),growth (U251 CNS),growth (PC-3 prostate),growth (SK-MEL-5 melanoma),growth (UACC-62 melanoma),growth (LOX IMVI melanoma),growth (SK-MEL-28 melanoma),growth (SK-MEL-2 melanoma)
O=C(Nc1ccc(F)cc1F)c1cc(Cl)ccc1O,11%,-21.9% (active),10.3%,4.05% (active),15%,-8.97% (active),12.3%,-11% (active),18.8%,13.9%,31.4%,-8.57% (active),16.2%,3.34% (active),6.06% (active),-67.5% (active),7.39% (active),14.5%,25.3%,-25.6% (active)
CCCCOCc1cc(CN2CCN(C)CC2)c(O)c2ncccc12,50.7%,93.4%,47.1%,69%,47.9%,58.5%,53.3%,51.4%,41.2%,25.6%,96%,68.2%,48.6%,27.8%,34.3%,50.6%,53%,35.9%,74.7%,97.7%
O=C(N/N=C/c1ccccc1O)C(=O)Nc1ccc(F)cc1,42.3%,70.9%,43.8%,74.3%,48.8%,4.78% (active),33.7%,27.2%,50%,28.2%,40.9%,85.5%,53.9%,33.5%,54.7%,55.5%,35.1%,27.2%,59.4%,71.6%
COc1cc(/C(C#N)=C/c2nc3c(N4CCOCC4)nc(Cl)nc3n2C)cc(OC)c1OC,4.64% (active),34.8%,9.11% (active),25.7%,17.2%,-15% (active),-23.7% (active),66.2%,10.8%,8.94% (active),9.95% (active),-9.92% (active),17.7%,8.74% (active),10.6%,-38.3% (active),2.78% (active),8.21% (active),46%,57.3%
O=S(=O)(c1ccc(NC(=S)NC23CC4CC(CC(C4)C2)C3)cc1)N1CCCCC1,7.73% (active),86.5%,102%,115%,66.6%,58.1%,107%,96.9%,72.3%,82.8%,94.1%,93.3%,99.9%,85.2%,8.79% (active),87.7%,80.8%,96.9%,95%,106%
O=C(Nc1ccc(C23CC4CC(CC(c5ccccc5)(C4)C2)C3)cc1)c1cccs1,26.5%,84.5%,87.5%,77.5%,103%,105%,92%,75.4%,71.1%,60.2%,53.8%,98.6%,91.9%,69.8%,60%,56.1%,63.8%,76.5%,79.5%,75.6%
O=C(Nc1ccc(N2CCNCC2)cc1)c1[nH]ncc1Nc1cc(Oc2ccccc2)ncn1,8.34% (active),58.4%,-20.9% (active),-89.2% (active),35%,-70.2% (active),-46.2% (active),29.7%,12.9%,-35.9% (active),-59.7% (active),49.1%,45.9%,24.4%,-60.3% (active),22.8%,-5.09% (active),-81% (active),46.9%,72.3%
CCOC(=O)c1sc(-c2ccc(OS(=O)(=O)c3ccc(Br)s3)c(C=O)c2)nc1C,9.45% (active),13.2%,4.99% (active),51.7%,16.4%,32.8%,-5.53% (active),28.8%,1.87% (active),1.83% (active),-17.9% (active),-5.48% (active),14.4%,-4.79% (active),20.1%,-92.6% (active),12.3%,-54.5% (active),55%,11.3%
